Source: PubChem BioAssay (Tox21)
Calls of active or inactive are those of the source. The call rests on the fitted dose curve.

Each molecule was assayed against Acetylcholinesterase (Homo sapiens) (UniProt P22303) (assay: Acetylcholinesterase (AChE) small molecule antagonists: enzyme-based qHTS assay (AID 1347397; further: nearly all actives have a fitted effect of over 55% in size)). Details: Potency: AChE enzyme activity inhibition; outcome: AChE enzyme activity inhibition; series mostly up to 115 µM; activity change, negative = inhibition: at the top concentration.
Procedure, shortened: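 Colorimetric DTNB read-out of thiocholine released from acetylthiocholine by recombinant human AChE (50 mU/mL as dispensed). Compounds were preincubated 30 min at RT before substrate/DTNB addition, with a 10 min RT reaction.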
On the % scale 0 is the no-effect control and ±100 the full control effect.

Sequence of Acetylcholinesterase (Homo sapiens) (P22303 whole entry, looked up): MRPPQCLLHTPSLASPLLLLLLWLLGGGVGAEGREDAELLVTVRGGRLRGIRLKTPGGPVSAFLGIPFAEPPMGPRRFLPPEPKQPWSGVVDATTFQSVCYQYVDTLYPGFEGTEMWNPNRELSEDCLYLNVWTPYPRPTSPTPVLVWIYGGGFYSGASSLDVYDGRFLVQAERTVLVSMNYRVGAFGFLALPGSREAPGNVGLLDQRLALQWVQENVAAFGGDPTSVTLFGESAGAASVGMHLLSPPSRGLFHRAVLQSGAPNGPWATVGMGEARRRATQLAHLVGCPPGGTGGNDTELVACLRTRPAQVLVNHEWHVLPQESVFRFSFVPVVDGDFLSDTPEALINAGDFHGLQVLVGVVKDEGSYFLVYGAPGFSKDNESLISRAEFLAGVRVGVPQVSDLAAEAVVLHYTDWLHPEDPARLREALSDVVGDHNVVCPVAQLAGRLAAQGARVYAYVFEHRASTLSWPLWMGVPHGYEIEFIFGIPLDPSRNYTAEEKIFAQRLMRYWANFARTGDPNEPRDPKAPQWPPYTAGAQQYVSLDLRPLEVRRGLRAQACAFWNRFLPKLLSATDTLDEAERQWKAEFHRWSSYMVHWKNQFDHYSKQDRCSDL

Structure (SMILES)	Potency	activity change, negative = inhibition
O=C1CCCC1	inactive	–
Cc1nc(C2CCCCC2)c(-c2ccc(S(N)(=O)=O)c(F)c2)o1	–	0.0109% [at 53 µM] (inactive)
CN(C)C(=O)CNC(=O)Cc1ccccc1	–	5.28% [at 53 µM] (inactive)
NS(=O)(=O)O	inactive	–
CCCCCCC(C)(C)S	inactive	–
CC(C)NCC(O)COc1ccc(COCCOC(C)C)cc1 (centres undefined)	–	0.962% [at 53 µM] (inactive)
COC(c1ccccc1)(c1ccccc1)[C@H](Oc1nc(C)cc(C)n1)C(=O)O	–	0.0283% [at 53 µM] (inactive)
CCCCCCCO	inactive	–
CNC(=O)NC	–	0.684% (inactive)
CC1(C)O[C@@H]2C[C@H]3[C@@H]4C[C@H](F)C5=CC(=O)C=C[C@]5(C)[C@@]4(F)[C@@H](O)C[C@]3(C)[C@]2(C(=O)CO)O1	inactive	–
NC(=O)N/N=C/c1ccc([N+](=O)[O-])o1	inactive	–
C[C@H](CCC(=O)O)[C@H]1CC[C@H]2[C@@H]3[C@H](O)C[C@@H]4C[C@H](O)CC[C@]4(C)[C@H]3CC[C@]12C	–	-1.23% (inactive)
CCCCCCCCNC	–	-2.75% (inactive)
OCCc1ccccc1	inactive	–
CC(=O)CC(=O)Nc1ccccc1	inactive	–
OCc1ccccc1	inactive	–
O[C@@H]1CO[C@H]2[C@@H]1OC[C@@H]2O	–	0.554% [at 53 µM] (inactive)
OCCN1C[C@H](O)[C@@H](O)[C@H](O)[C@H]1CO	–	0.69% [at 53 µM] (inactive)
NNS(=O)(=O)c1ccc(Oc2ccc(S(=O)(=O)NN)cc2)cc1	–	0% (inactive)
Cc1ccc(C=O)cc1	–	-0.409% [at 53 µM] (inactive)

Structure (SMILES)	Potency	activity change, negative = inhibition
CCCC[O][Al]([O]CCCC)[O]CCCC	–	0.0026% (inactive)
CN1Cc2c(N)cccc2C(c2ccccc2)C1 (centres undefined)	inactive	–
Oc1cc(O)c2c(c1)O[C@H](c1ccc(O)c(O)c1)[C@H](O)C2	–	1.24% [at 53 µM] (inactive)
CN(C)C(=O)NC1(c2ccccc2)CCN(CCC[C@]2(c3ccc(Cl)c(Cl)c3)CCCN(C(=O)c3ccccc3)C2)CC1	–	0.197% [at 23.6 µM] (inactive)
COC(=O)[C@@H]1CC2=CC(=O)CC[C@]2(C)[C@@]23O[C@@H]2C[C@@]2(C)[C@@H](CC[C@@]24CCC(=O)O4)[C@H]13	–	0.443% [at 53 µM] (inactive)
O=C(/C=C/c1ccccc1)OCCCc1ccccc1	–	0.687% (inactive)
NC(=O)c1ccccc1O	inactive	–
C=C[Si](OC(=C)C)(OC(=C)C)OC(=C)C	–	-0.903% (inactive)
NC[C@H]1O[C@H](O[C@H]2[C@H](O[C@@H]3O[C@H](CO)[C@@H](O)[C@H]3O)C(O)[C@H](N)C[C@@H]2N)[C@H](N)[C@@H](O)[C@@H]1O (some centres undefined)	–	0.757% [at 10.5 µM] (inactive)
Oc1ccc(OCc2ccccc2)cc1	inactive	–
Cc1ncc(CSSCc2cnc(C)c(O)c2CO)c(CO)c1O	–	-0.0169% [at 53 µM] (inactive)
CCC(Cc1c(I)cc(I)c(N)c1I)C(=O)O (centres undefined)	inactive	–
COc1cc(CNC(=O)CCCC/C=C/C(C)C)ccc1O	–	-2.05% (inactive)
O=C(O)c1ccc2cc(C(=O)O)ccc2c1	–	-0.266% (inactive)
O=c1cc(O)c(Cl)c[nH]1	–	0.759% [at 53 µM] (inactive)
CC1(C)O[C@H]2CC(=O)OC[C@]23[C@H]2CC[C@@]4(C)[C@H](c5ccoc5)OC(=O)[C@H]5O[C@]54[C@]2(C)C(=O)C[C@@H]13	–	-1.21% [at 53 µM] (inactive)
CCCCCCCCCCC(=O)O	–	-15.9% (inactive)
Cc1c(Cn2ccnc2)c2ccccc2n1CCC(=O)O	–	0.948% [at 53 µM] (inactive)
C/C=C/c1ccc(OC)c(OC)c1	–	0.157% (inactive)
